From PubChem BioAssay (NCI)
About 83,000 compounds went through this panel and 20% of them were active in at least one assay; those are over-represented in the sample as a whole.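 Method: cells in 96-well plates; compound added at one concentration; 48 h incubation; percent growth measured; values under 10 scored active.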 The source made the active and inactive calls.

Tests used:
Assay in all cases: NCI-60 one-dose screen, 48 h (100 = growth as untreated, 0 = no growth, -100 = all killed)
Conditions in all cases: 10 µM unless noted
DU-145 prostate = test system: DU-145 prostate
K-562 leukemia = test system: K-562 leukemia
MALME-3M melanoma = test system: MALME-3M melanoma
MDA-MB-231 breast = test system: MDA-MB-231 breast
RXF 393 renal = test system: RXF 393 renal
SF-268 CNS = test system: SF-268 CNS
SF-295 CNS = test system: SF-295 CNS
SF-539 CNS = test system: SF-539 CNS
UACC-257 melanoma = test system: UACC-257 melanoma
M14 melanoma = test system: M14 melanoma
HCT-15 colon = test system: HCT-15 colon
HT29 colon = test system: HT29 colon
SNB-19 CNS = test system: SNB-19 CNS
U251 CNS = test system: U251 CNS
PC-3 prostate = test system: PC-3 prostate
SK-MEL-5 melanoma = test system: SK-MEL-5 melanoma
UACC-62 melanoma = test system: UACC-62 melanoma
LOX IMVI melanoma = test system: LOX IMVI melanoma
SK-MEL-28 melanoma = test system: SK-MEL-28 melanoma
SNB-75 CNS = test system: SNB-75 CNS

Measured: growth

CCCCCCC(=O)NC1=C(N2CC2)C(=O)C(NC(=O)CCCCCC)=C(N2CC2)C1=O
active: MALME-3M melanoma 7.93%
inactive: DU-145 prostate 15.6% | K-562 leukemia 70.7% | MDA-MB-231 breast 24.8% | RXF 393 renal 25.7% | SF-268 CNS 52.9% | SF-295 CNS 29.7% | SF-539 CNS 61.7% | UACC-257 melanoma 34.2% | M14 melanoma 20.5% | HCT-15 colon 69% | HT29 colon 19.2% | SNB-19 CNS 60.6% | U251 CNS 52.1% | PC-3 prostate 35.4% | SK-MEL-5 melanoma 52.4% | UACC-62 melanoma 30.6% | LOX IMVI melanoma 33.5% | SK-MEL-28 melanoma 81.5%

CC(C)[C@@H]1NC(=O)[C@]2(C)CSC(=N2)c2csc(n2)CNC(=O)C[C@@H](/C=C/CCS)OC1=O
inactive: MALME-3M melanoma 21.4% | MDA-MB-231 breast 12% | SF-268 CNS 11.3% | SF-539 CNS 21% | M14 melanoma 10.1% | HCT-15 colon 58.6% | SNB-75 CNS 29.1% | SNB-19 CNS 22.3% | PC-3 prostate 17%
active: DU-145 prostate 8.24% | K-562 leukemia 8.34% | RXF 393 renal -57.7% | SF-295 CNS 6.21% | UACC-257 melanoma -42.5% | U251 CNS -62.1% | SK-MEL-5 melanoma -81.2% | UACC-62 melanoma -42.2% | LOX IMVI melanoma -93.1% | SK-MEL-28 melanoma 5.48%

CCOC(=O)N[C@H]1CCc2c(Br)c(OC)c(OC)c(OC)c2-c2ccc(SC)c(=O)cc21
active: DU-145 prostate -19.5% | K-562 leukemia 5.89% | MDA-MB-231 breast -7.24% | SF-539 CNS -31.9% | M14 melanoma 0.572% | SK-MEL-5 melanoma -23.4% | LOX IMVI melanoma 9.29%
inactive: MALME-3M melanoma 35.1% | RXF 393 renal 12.8% | SF-268 CNS 17.5% | SF-295 CNS 10.8% | UACC-257 melanoma 67.5% | HT29 colon 13.1% | SNB-75 CNS 17.2% | SNB-19 CNS 28.7% | U251 CNS 19.7% | PC-3 prostate 24.2% | UACC-62 melanoma 38.7% | SK-MEL-28 melanoma 56.8%

O=C([O][Hg][c]1ccccc1)c1ccccc1
active: DU-145 prostate -35.7% | K-562 leukemia -21.4% | MALME-3M melanoma -4.96% | MDA-MB-231 breast -53.1% | RXF 393 renal -72.4% | SF-268 CNS -34.9% | UACC-257 melanoma -30% | M14 melanoma -68.3% | HT29 colon -14.8% | SNB-75 CNS -4.27% | U251 CNS -31.9% | SK-MEL-5 melanoma 5.37% | UACC-62 melanoma -42.3% | LOX IMVI melanoma -80.3% | SK-MEL-28 melanoma -61.1%
inactive: SF-295 CNS 56.8% | SF-539 CNS 19.4% | SNB-19 CNS 56.8% | PC-3 prostate 35.4%

O=C1CN=C(c2ccc(Cl)cc2)c2sccc2N1
inactive: DU-145 prostate 109% | K-562 leukemia 88.1% | MALME-3M melanoma 97.4% | MDA-MB-231 breast 100% | RXF 393 renal 100% | SF-268 CNS 106% | SF-295 CNS 96.5% | SF-539 CNS 93.4% | UACC-257 melanoma 119% | M14 melanoma 110% | HCT-15 colon 98.6% | HT29 colon 100% | SNB-19 CNS 96.6% | U251 CNS 101% | PC-3 prostate 98.6% | SK-MEL-5 melanoma 99.5% | UACC-62 melanoma 91.6% | LOX IMVI melanoma 95.3% | SK-MEL-28 melanoma 105%

CCOP(=O)(Cc1ccc(C#N)cc1)OCC
inactive: DU-145 prostate 116% | K-562 leukemia 100% | MALME-3M melanoma 108% | MDA-MB-231 breast 100% | RXF 393 renal 115% | SF-268 CNS 112% | SF-295 CNS 108% | SF-539 CNS 109% | UACC-257 melanoma 88.8% | M14 melanoma 101% | HT29 colon 92.2% | SNB-75 CNS 106% | SNB-19 CNS 97.3% | U251 CNS 95.6% | PC-3 prostate 84.7% | SK-MEL-5 melanoma 104% | UACC-62 melanoma 94.1% | LOX IMVI melanoma 98.3% | SK-MEL-28 melanoma 107%

O=C(N/N=C\c1ccc(N(CCCl)CCCl)cc1Cl)c1cccnc1
active: UACC-257 melanoma -10.9% | UACC-62 melanoma -40.4%
inactive: DU-145 prostate 94.4% | K-562 leukemia 82% | MALME-3M melanoma 116% | MDA-MB-231 breast 85% | RXF 393 renal 82.8% | SF-268 CNS 99.1% | SF-295 CNS 59.6% | SF-539 CNS 95.3% | M14 melanoma 98% | HCT-15 colon 79.9% | SNB-75 CNS 86.6% | SNB-19 CNS 89% | U251 CNS 65.2% | PC-3 prostate 92.9% | SK-MEL-5 melanoma 72.6% | LOX IMVI melanoma 87.1% | SK-MEL-28 melanoma 98.5%

CC(C)[C@]12O[C@H]1[C@@H]1O[C@]13[C@]1(O[C@H]1C[C@H]1c4c(C(=O)c5ccccc5)oc(OC(=O)c5ccccc5)c4CC[C@@]13C)[C@@H]2O
inactive: MDA-MB-231 breast 34.3% | SNB-19 CNS 13.8% | U251 CNS 12.1%
active: DU-145 prostate 0.787% | K-562 leukemia -12.5% | MALME-3M melanoma -59.1% | RXF 393 renal -81.1% | SF-268 CNS -20.7% | SF-295 CNS 8.47% | SF-539 CNS -40.6% | UACC-257 melanoma -25.5% | M14 melanoma -73.7% | HT29 colon 8.55% | SNB-75 CNS -30.5% | PC-3 prostate -0.741% | SK-MEL-5 melanoma -51.9% | UACC-62 melanoma -28.7% | LOX IMVI melanoma 9.13% | SK-MEL-28 melanoma -69.5%
